Measured values as given in PubChem BioAssay (NCI).
About 83,000 compounds went through this panel and 20% of them were active in at least one assay; those are over-represented in the sample as a whole.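 Activity criterion: percent growth below 10, measured after cells in 96-well plates were exposed to a single compound concentration for 48 hours.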 Values without a mark were called inactive. Active and inactive are the calls of the source.

Tests used:
Assay in all cases: NCI-60 one-dose screen, 48 h (100 = growth as untreated, 0 = no growth, -100 = all killed)
Details in all cases: 10 µM unless noted
NCI-H23 lung = tested on: NCI-H23 lung
NCI-H226 lung = tested on: NCI-H226 lung
NCI-H322M lung = tested on: NCI-H322M lung
HOP-62 NSCLC = tested on: HOP-62 NSCLC
HOP-92 NSCLC = tested on: HOP-92 NSCLC
NCI-H522 lung = tested on: NCI-H522 lung
A549/ATCC NSCLC = tested on: A549/ATCC NSCLC
786-0 renal = tested on: 786-0 renal
COLO 205 colon = tested on: COLO 205 colon
DU-145 prostate = tested on: DU-145 prostate
K-562 leukemia = tested on: K-562 leukemia
MALME-3M melanoma = tested on: MALME-3M melanoma
MDA-MB-231 breast = tested on: MDA-MB-231 breast
RXF 393 renal = tested on: RXF 393 renal
SF-268 CNS = tested on: SF-268 CNS
SF-295 CNS = tested on: SF-295 CNS
SF-539 CNS = tested on: SF-539 CNS
UACC-257 melanoma = tested on: UACC-257 melanoma
M14 melanoma = tested on: M14 melanoma

SMILES | growth (NCI-H23 lung) | growth (NCI-H226 lung) | growth (NCI-H322M lung) | growth (HOP-62 NSCLC) | growth (HOP-92 NSCLC) | growth (NCI-H522 lung) | growth (A549/ATCC NSCLC) | growth (786-0 renal) | growth (COLO 205 colon) | growth (DU-145 prostate) | growth (K-562 leukemia) | growth (MALME-3M melanoma) | growth (MDA-MB-231 breast) | growth (RXF 393 renal) | growth (SF-268 CNS) | growth (SF-295 CNS) | growth (SF-539 CNS) | growth (UACC-257 melanoma) | growth (M14 melanoma)
CCC(=O)Nc1ccc(-c2nc(-c3cccc(OC)c3)c(-c3ccnc(Br)c3)[nH]2)cc1 | 76.9% | 55.1% | 67.4% | 75.3% | 61.4% | 56.9% | 60.9% | 40.8% | 71.2% | 70.6% | 24.1% | 69.4% | 71.8% | -22.8% (active) | 75.8% | 16.1% | 51.1% | 74.4% | 63.1%
COc1cc(C(=O)c2cnc(-c3cccc4[nH]ccc34)[nH]2)cc(OC)c1OC | 26.4% | 45.7% | 35.3% | 33.8% | 17.5% | -7.75% (active) | 24.5% | 6.82% (active) | -36.9% (active) | 2.85% (active) | 8.88% (active) | 60.8% | -3.5% (active) | 66.7% | 24.5% | 21.6% | 1.12% (active) | 85% | -6.97% (active)
COc1ccc(C(=O)C(C)C)c2ccccc12 | 101% | 105% | 117% | 99.8% | 83.6% | 102% | 129% | 100% | 113% | 104% | 92.7% | 115% | 104% | 109% | 102% | 103% | 103% | 128% | 104%
COc1ccc(S(=O)(=O)n2c3ccccc3n3ncc(-c4nnc(C)o4)c23)cc1 | 31.7% | 55.7% | 49% | 37.3% | 66% | 31.2% | 27.4% | 42.7% | 7.03% (active) | 22.8% | 15.4% | 66.9% | 30.1% | -22.2% (active) | 53% | 6.74% (active) | -1.67% (active) | 84.1% | 15.4%
N#C/C(=C\c1ccc(F)cc1)n1nc2cccc(F)c2n1 | 56.7% | 97.6% | 76.2% | 76.3% | 6.85% (active) | 8.28% (active) | 78.7% | 67.3% | 67.1% | 37.6% | 13.3% | 52.9% | 49% | 12.8% | 71.4% | 76.1% | 7.78% (active) | 61% | 25.8%
COc1ccc(C(=S)N2CCN(c3cccc(C)c3)CC2)cc1OC | 65.2% | 98.4% | 99.7% | 90.6% | 81% | 22.8% | 59.4% | 80.6% | 80.2% | 90.7% | 25.5% | 80% | 77.3% | 67.8% | 84.7% | 57.4% | 82.2% | 77.7% | 38.4%
O=C(Cc1ccc2c(c1)OCCO2)Nc1nc2ccc(F)cc2s1 | 87.1% | 104% | 105% | 93.4% | 109% | 87.2% | 102% | 104% | 124% | 107% | 76.3% | 97.3% | 115% | 43% | 119% | 106% | 101% | 109% | 100%
CN1CCN(c2ccc(-c3cnc4c(-c5csc6ccccc56)cnn4c3)cc2)CC1 | 14.3% | -5.69% (active) | 10.2% | -35.2% (active) | 0.36% (active) | -60.8% (active) | -76.9% (active) | -68.5% (active) | -80.9% (active) | 9.16% (active) | 3.45% (active) | -70.1% (active) | -25.3% (active) | -66.4% (active) | -15.8% (active) | -49.7% (active) | -86.4% (active) | -76.3% (active) | -71.8% (active)
O=C(Oc1cccc2ccccc12)Oc1cccc2ccccc12 | 90.9% | 98.5% | 104% | 96.1% | 62.8% | 93.8% | 107% | 110% | 127% | 104% | 103% | 98% | 94.2% | 115% | 75.3% | 109% | 101% | 127% | 96.2%
COc1ccc(OC)c(/C=C/C(=O)N/N=C/c2ccc(Cl)cc2)c1 | 34.8% | 73.1% | 41.3% | 37.9% | 77.7% |  | 27.8% | 16.7% | -48.9% (active) | 14.8% | 14% | 54.1% | 28.1% | -19.8% (active) | 33.2% | 31.8% | -43.2% (active) | 53% | -34.4% (active)
CC1Cc2ccccc2N1NC(=O)c1ccc(Cl)c(S(N)(=O)=O)c1 (configuration not stated) | 96.8% | 97.8% | 95.2% | 95.8% | 44.9% | 88% | 107% | 96.6% | 108% | 108% | 103% | 94.2% | 104% | 108% | 106% | 101% | 105% | 102% | 98.2%
Cc1onc2c(-c3ccccc3)n[nH]c(=O)c12 | 100% | 110% | 72.5% | 90.2% | 52.3% |  | 114% | 95% | 146% | 110% | 69.8% | 81.5% | 100% | 122% | 121% | 97.1% | 93.8% | 122% | 105%
c1ccc2c(-c3nc(-c4c[nH]c5ccncc45)cs3)c[nH]c2c1 | 74.4% | 78.5% | 79.1% | 49.3% | 49.2% | 56.3% | 34.5% | 64.9% | -77.8% (active) | 44.5% | -32% (active) | -48.8% (active) | 12.7% | 74.9% | 68.5% | 50.2% | 53% | 96.1% | -69.7% (active)
c1ccc(-c2nc3sc(-c4ccccc4)cn3n2)cc1 | 83.5% | 72.2% | 88.2% | 66.7% | 74.4% | 80.8% | 89.6% | 105% | 94.5% | 84.4% | 88.5% | 124% | 64.5% | 97.7% | 92.3% | 101% | 98.7% | 86% | 86.7%
O=C(COc1ccc(/C=C2\Cc3ccc(Cl)cc3C2=O)cc1)Nc1nc2ccccc2s1 | 95.5% | 101% | 134% | 98.2% | 97% | 96.7% | 99.5% | 103% | 116% | 115% | 86.4% | 132% | 96% | 88.4% | 112% | 108% | 98.9% | 105% | 103%
Brc1ccc2[nH]cc(-c3nc(-c4c[nH]c5ccncc45)cs3)c2c1 | -41.6% (active) | 89.7% | -18.6% (active) | -79.1% (active) | -34.3% (active) | -68.4% (active) | -77.6% (active) | -91.3% (active) | -76.4% (active) | -91.4% (active) | -61.5% (active) | -83.6% (active) | -84.4% (active) | -91.8% (active) | -65.7% (active) | -84.8% (active) | -94.9% (active) | -23.2% (active) | -73.3% (active)
